Bioassay records deposited in PubChem BioAssay by University of Kansas High Throughput Screening Laboratory.
mHTT-CaM PPI inh: disrupts binding of mutant huntingtin to calmodulin. inhibition, % at 15 µM. 190,000 tested, 3.6% active. P42858. AlphaScreen His-mHTT/GST-CaM binding, luminescence;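 further: 0% = both proteins with DMSO and 100% = one protein alone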
Target sequence (P42858 whole entry, looked up, stated change not applied): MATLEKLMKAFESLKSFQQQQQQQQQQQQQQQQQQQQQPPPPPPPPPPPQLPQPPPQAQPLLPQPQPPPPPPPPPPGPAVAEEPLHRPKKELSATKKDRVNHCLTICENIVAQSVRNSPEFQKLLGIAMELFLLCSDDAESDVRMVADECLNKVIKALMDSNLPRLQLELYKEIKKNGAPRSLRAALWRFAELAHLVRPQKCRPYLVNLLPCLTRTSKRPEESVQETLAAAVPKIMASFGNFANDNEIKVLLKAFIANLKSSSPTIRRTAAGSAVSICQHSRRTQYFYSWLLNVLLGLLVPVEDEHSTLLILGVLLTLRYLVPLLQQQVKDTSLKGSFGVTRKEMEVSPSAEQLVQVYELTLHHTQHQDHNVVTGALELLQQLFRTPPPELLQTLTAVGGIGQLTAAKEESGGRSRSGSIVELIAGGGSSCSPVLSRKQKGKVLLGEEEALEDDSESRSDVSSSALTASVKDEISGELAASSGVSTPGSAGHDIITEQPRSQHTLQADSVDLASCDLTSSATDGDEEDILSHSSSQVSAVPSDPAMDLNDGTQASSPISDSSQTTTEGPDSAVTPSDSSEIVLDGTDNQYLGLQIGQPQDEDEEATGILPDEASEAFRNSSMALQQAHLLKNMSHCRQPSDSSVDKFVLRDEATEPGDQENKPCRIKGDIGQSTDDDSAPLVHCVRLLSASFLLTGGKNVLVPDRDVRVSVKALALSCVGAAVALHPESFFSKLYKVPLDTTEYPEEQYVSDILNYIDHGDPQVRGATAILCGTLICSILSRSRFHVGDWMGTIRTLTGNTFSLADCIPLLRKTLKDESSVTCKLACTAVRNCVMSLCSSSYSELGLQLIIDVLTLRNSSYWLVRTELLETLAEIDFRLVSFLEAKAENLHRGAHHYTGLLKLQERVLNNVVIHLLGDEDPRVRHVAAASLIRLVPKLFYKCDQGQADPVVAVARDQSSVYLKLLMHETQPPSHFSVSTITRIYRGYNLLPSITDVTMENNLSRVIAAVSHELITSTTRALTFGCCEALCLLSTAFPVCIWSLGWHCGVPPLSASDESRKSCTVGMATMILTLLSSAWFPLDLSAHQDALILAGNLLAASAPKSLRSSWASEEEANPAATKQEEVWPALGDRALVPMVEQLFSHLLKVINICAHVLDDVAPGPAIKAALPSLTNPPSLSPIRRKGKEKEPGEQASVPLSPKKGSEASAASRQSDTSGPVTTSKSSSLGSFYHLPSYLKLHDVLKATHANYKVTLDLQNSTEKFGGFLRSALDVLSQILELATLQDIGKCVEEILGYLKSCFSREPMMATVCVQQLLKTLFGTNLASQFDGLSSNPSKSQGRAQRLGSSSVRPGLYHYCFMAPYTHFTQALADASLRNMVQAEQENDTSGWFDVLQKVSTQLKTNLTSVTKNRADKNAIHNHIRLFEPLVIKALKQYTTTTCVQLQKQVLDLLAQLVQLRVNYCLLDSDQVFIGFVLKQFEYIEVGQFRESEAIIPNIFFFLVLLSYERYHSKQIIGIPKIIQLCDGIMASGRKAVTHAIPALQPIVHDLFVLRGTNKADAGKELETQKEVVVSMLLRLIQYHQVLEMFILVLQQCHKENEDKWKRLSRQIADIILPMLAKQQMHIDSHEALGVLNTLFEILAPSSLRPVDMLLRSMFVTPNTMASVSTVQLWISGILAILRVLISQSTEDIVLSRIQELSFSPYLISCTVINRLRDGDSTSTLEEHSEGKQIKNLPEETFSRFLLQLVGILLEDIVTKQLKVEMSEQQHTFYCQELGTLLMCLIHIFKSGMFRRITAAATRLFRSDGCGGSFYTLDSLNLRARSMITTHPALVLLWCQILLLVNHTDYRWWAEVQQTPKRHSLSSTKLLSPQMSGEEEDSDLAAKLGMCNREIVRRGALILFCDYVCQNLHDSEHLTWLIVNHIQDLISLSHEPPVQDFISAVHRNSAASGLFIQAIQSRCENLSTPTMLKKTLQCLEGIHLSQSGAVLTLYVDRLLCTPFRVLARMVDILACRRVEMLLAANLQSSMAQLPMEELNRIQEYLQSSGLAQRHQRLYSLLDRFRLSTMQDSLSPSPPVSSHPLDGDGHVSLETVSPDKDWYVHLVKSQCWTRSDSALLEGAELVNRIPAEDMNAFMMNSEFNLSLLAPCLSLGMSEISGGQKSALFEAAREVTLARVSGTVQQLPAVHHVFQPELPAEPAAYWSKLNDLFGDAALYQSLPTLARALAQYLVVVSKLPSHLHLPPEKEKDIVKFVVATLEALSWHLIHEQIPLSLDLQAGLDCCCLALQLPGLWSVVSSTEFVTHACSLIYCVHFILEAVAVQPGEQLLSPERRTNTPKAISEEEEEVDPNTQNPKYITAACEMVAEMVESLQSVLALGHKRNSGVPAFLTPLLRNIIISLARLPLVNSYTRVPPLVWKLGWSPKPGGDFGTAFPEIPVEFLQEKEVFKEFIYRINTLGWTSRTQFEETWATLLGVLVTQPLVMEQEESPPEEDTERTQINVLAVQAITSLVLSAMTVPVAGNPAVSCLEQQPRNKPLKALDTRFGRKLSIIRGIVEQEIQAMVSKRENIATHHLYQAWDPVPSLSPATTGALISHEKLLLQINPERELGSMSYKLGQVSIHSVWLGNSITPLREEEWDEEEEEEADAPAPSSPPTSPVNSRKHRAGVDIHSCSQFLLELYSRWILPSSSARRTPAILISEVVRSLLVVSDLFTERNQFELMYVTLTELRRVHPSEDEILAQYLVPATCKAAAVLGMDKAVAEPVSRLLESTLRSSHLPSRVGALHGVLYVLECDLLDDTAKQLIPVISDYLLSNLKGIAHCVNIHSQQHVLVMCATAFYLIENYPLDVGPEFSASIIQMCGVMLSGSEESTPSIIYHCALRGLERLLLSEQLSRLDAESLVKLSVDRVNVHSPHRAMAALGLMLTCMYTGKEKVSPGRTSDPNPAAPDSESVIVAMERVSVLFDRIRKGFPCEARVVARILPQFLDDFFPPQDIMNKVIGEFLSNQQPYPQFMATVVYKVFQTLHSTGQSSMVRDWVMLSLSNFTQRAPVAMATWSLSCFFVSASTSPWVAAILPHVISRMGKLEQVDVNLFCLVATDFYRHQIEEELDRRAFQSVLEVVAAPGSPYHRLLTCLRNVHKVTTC
Pf apPOL inh: Pf-apPOL DNA polymerase inhibition. Recombinant Pf-apPOL, molecular beacon fluorescence, 1.5 h. inhibition, % at 10 µM. 210,000 tested, 0.25% active
Numbers without * were called inactive; nt = not tested or not shown. The full list was thinned out, with hits kept by preference. No stated cut-off is given here; in the data, active means inhibition above about 50%; inactive means the rest.

SMILES	mHTT-CaM PPI inh	Pf apPOL inh
O=C(CCC1CCCC1)N1CCC(COc2ccccc2C(=O)N2CCCC2)CC1	9	-3
c1ccc(C2=NN3C(C2)c2ccccc2OC32CCCCC2)cc1 (centres undefined)	44	-1
Cc1ccc(C(=O)N2CCC(CCNS(=O)(=O)c3ccc(F)c(Cl)c3)CC2)cc1	62*	0
CC1=CC(=NS(=O)(=O)c2ccc([N+](=O)[O-])cc2)C=C(C)C1=O	67*	1
O=[N+]([O-])c1ccc(N2CCN(CCO)CC2)c2ncccc12	5	-1
CCC(=O)Nc1ccc(C2(C(=O)NCCC(C)C)CCCCC2)cc1	-5	7
CCC(CC)C(=O)N1CCC(N2CCN(CC)C2=O)CC1	-11	-3
Cc1ccc(O)c(-c2cc(-c3cccs3)[nH]n2)c1	56*	3
COc1cccc(NC(=O)c2cc(I)ccc2Cl)c1	-33	-9
c1ccc2sc(NCCc3ccncc3)nc2c1	-4	-14
Cn1nc(COc2cccc(F)c2)c2c1CCN(C(=O)Nc1cccc(Cl)c1)C2	14	-3
COc1cc(/C=C2\N=C(SCC(=O)c3ccccc3)N(c3ccccc3)C2=O)ccc1O	33	2
CCCc1ccc(C(=O)NCc2ccc3c(c2)OCO3)cc1	nt	-12
O=c1[nH]c2c(s1)C(c1ccc(O)cc1)C1C3CCC(C3)C1S2 (centres undefined)	63*	-5
Cc1ccc2ncn(C3CCN(S(=O)(=O)c4ccccc4F)CC3)c(=O)c2c1	-10	2
Nc1ccccc1Nc1c([N+](=O)[O-])c(=O)oc2ccccc12	71*	0
CCN(C)C(=O)c1ccccc1N1CCC(NC(=O)c2ccccc2C)CC1	-3	-6
CC(C)(O)C#Cc1ccc(N2C(c3ccsc3)=Cc3ccc(F)cc3C2c2c[nH]c3ccc(C#N)cc23)cc1 (centres undefined)	-7	-4
CCOC(=O)N1CCC2(CC1)N=C(c1ccccc1O)CC(c1cc(Cl)ccc1O)N2 (centres undefined)	9	-3
CCCn1c(N2CCCC(C(=O)NC3CC3)C2)nc2ccccc21 (centres undefined)	1	-10
CC(Oc1cccc2cccnc12)C(=O)O (centres undefined)	2	-2
CCOCC(=O)N1CCc2cn(CC)c3cccc(c23)C1	28	-4
O=C(Cn1cc2c(n1)CCCCC2)NCc1cccc(Cl)c1	-7	0
OC(COc1ccc(C23CC4CC(CC(C4)C2)C3)cc1)C[N+]1(Cc2ccccc2)CCOCC1 (centres undefined)	100*	-61
Cc1ccc(Cl)cc1N(CC(=O)N1CCCC1)S(=O)(=O)c1ccccc1	3	-1
SMILES	mHTT-CaM PPI inh	Pf apPOL inh
Fc1ccc(C2Nc3ccc(F)cc3C3C=CCC32)cc1 (centres undefined)	94*	-1
CCC(C)NC(=O)c1cnn2c(C)c(Cc3ccccc3C)c(C)nc12 (centres undefined)	87*	-4
COc1ccc(OC)c(C2NC(C(=O)O)CS2)c1 (centres undefined)	46	-7
O=C1NC(=S)N/C1=C\c1cc(Br)cc(Br)c1O	43	nt
Cc1cccc(CN2CCCn3nc(C(=O)NCc4ccc(N(C)C)cc4)cc3C2=O)c1	55*	0
Cc1ccccc1CN1C(=O)/C(=C/C(=O)O)Sc2ccccc21	27	28
COc1ccc(-c2[nH]ncc2-c2ccc(Cl)cc2)c(O)c1	69*	-4
CCCC(=O)NC(c1ccc(Cl)cc1Cl)c1ccc2cccnc2c1O (centres undefined)	100*	-4
Nc1ccc(Cc2ccc(N)c(O)c2)cc1O	87*	60*
O=C(Nc1c(F)cccc1F)N1CCc2[nH]cnc2C1c1ccccn1 (centres undefined)	56*	-8
O=C(Nc1nnc(-c2ccno2)o1)c1ccc2c(c1)OCO2	96*	40
Cc1cc(C2CC(C(=O)NCc3cccnc3)CN(C(=O)NC(C)C)C2)ccc1F (centres undefined)	67*	0
O=C1NC(=Nc2ccccc2)S/C1=C\c1ccc(-c2ccccc2[N+](=O)[O-])o1	44	-12
COc1cc(N2CN=c3s/c(=C\c4ccccc4)c(=O)n3C2)cc(OC)c1OC	35	-8
COc1ccc(C(=O)N2CCc3nc[nH]c3C2)cc1	4	-3
CCc1nc(NCCC(=O)N2CCN(CC)CC2)c2cc(Cl)cc(Cl)c2n1	6	-4
Cc1cc(C2CCCN2C(=O)Nc2ccccc2)no1 (centres undefined)	-5	-1
Cc1cccc(-c2cc(NC(=O)c3ccc([N+](=O)[O-])cc3)n[nH]2)c1	5	1
N#Cc1c(-c2ccc3c(c2)OCO3)nc(N2CCCCC2)[nH]c1=O	62*	5
CC1CCCN(C(=O)c2ccc3ncnc(N4CCOCC4)c3c2)C1 (centres undefined)	-7	-1
O=C(Cn1c(-c2cccnc2)nc2ccccc21)NCc1ccccc1Cl	34	-6
COc1ccc(C=Nc2cccc(N=Cc3ccc(OC)c(OC)c3)c2)cc1OC	74*	-4
OC[C@@H]1[C@@H](c2ccc(F)cc2)C(c2ccc(F)cc2)=NN1c1ccccc1	89*	-6
COc1ccc(O)c(C2Oc3ccccc3C3CC(c4cccs4)=NN32)c1 (centres undefined)	49	3
CC1=C(Br)C(=O)c2ccccc2C1=O	17	-4
SMILES	mHTT-CaM PPI inh	Pf apPOL inh
N#Cc1cccc(C(=O)Cc2cccc(Oc3ccccc3)c2)c1	nt	56*
Cc1ccc(C(=O)N2CC3CN(S(=O)(=O)c4cccc(F)c4)CC(C2)O3)s1	4	-4
COc1ccccc1NS(=O)(=O)c1ccc2[nH]c3c(c2c1)CCCC3	81*	-1
CC(C)(C)c1ccc(OC(=O)NC(=O)c2ccccc2Cl)c(C(C)(C)C)c1	nt	2
Cc1ccc(/C=C2/N=C(c3c(-c4ccccc4)noc3C)OC2=O)cc1	-2	3
CC(C)(C)c1ccc(OCC(O)CN2CCN(Cc3ccc4c(c3)OCO4)CC2)cc1 (centres undefined)	24	-1
Cc1nc2c(C(=O)NC3CC3)cnn2c(C)c1Cc1ccccc1Cl	58*	-6
O=C1C(=O)N(Cc2c(F)cccc2Cl)c2ccc(Br)cc21	66*	0
CCCCC[C@H](C)N1C[C@@H](COCc2ccccc2)Oc2cc(N3CC[C@H](N(C)C)C3)ccc2S1(=O)=O	-13	-11
O=C(CSc1nc2[nH]ncc2c(=O)n1-c1cccc(C(F)(F)F)c1)NCc1ccco1	13	-3
COc1ccc2[nH]cc(CCN3CC(C(=O)Nc4nnc(C(C)(C)C)s4)CC3=O)c2c1 (centres undefined)	14	-2
O=C(c1nc(-c2cccc(F)c2)n2c1CCCCC2)N1CCN(c2ccccc2)CC1	78*	-4
Cc1cc(C(=O)NCC2CCN(S(=O)(=O)C3CC3)CC2)c(C)o1	7	-2
Cc1ccc(N2CCN(c3ccc(N4C(=O)COCC4=O)cc3[N+](=O)[O-])CC2C)cc1 (centres undefined)	11	-14
Cc1cc(C)c(-n2c(O)c(C=C3C=Nc4ccccc43)c(=O)[nH]c2=O)c(C)c1	100*	2
COc1cc(O)c2c(c1)oc(=O)c1c3cc(O)c(O)cc3oc21	nt	51*
Brc1cccc(C2=Nn3c(nnc3-c3ccccn3)SC2)c1	54*	nt
CCn1cc(C(=O)O)c(=O)c2cc(F)c(N3CCN(C(=O)c4ccc(OC)cc4)CC3)cc21	-9	-3
O=C(NCCCN1CCN(c2ccc(F)cc2)CC1)c1noc2c1CCCCC2	18	-2
